{"source": "PubChem BioAssay AID1159580", "about": "(chemical genetic matrix, 2015)", "assay": "chemical genetic growth profiling, strain panel (AID 1159580);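 note: tested at 20 µM; growth read once vehicle control cultures reached saturation at 30 °C; 1 = growth at the plate median or of vehicle wells; lower values mean less growth of the strain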", "details": "S. cerevisiae deletion strains, growth OD", "note": "Several values for one entry are separate records, joined by “and”; a condition that tells them apart may be missing. Identical values can stand only once. Screen size: about 5,500 compounds; about 2,000 (36%) were called active. Roughly 18% stayed inconclusive and do not appear here. Some of the results follow. A number with no mark means an inactive call. Cut-off read from the data, not from the text of the source: active = normalized growth mostly below about 0.91 (no sharp cut-off); inconclusive = no clear call, values can overlap the other calls; inactive = mostly above about 0.92.", "data": [{"smiles": "ClC1=C(Cl)C2(Cl)C3C4C=CC(C4)C3C1(Cl)C2(Cl)Cl", "note": "(configuration not stated)", "values": [{"measurement": "normalized growth", "setting": "locus YAL013W, strain DEP1, active compounds read low", "value": 0.989}, {"measurement": "normalized growth", "setting": "locus YAL021C, strain ccr4, active compounds read low", "value": 0.987}, {"measurement": "normalized growth", "setting": "locus YAL026C, strain drs2, active compounds read low", "value": 0.993}, {"measurement": "normalized growth", "setting": "locus YAL030W, strain snc1, active compounds read low", "value": 1}, {"measurement": "normalized growth", "setting": "locus YBL061C, strain skt5, active compounds read low", "value": 1.01}, {"measurement": "normalized growth", "setting": "locus YBR009C, strain hhf1, active compounds read low", "value": 0.992}, {"measurement": "normalized growth", "setting": "locus YBR021W, strain FUR4, active compounds read low", "value": 1}, {"measurement": "normalized growth", "setting": "locus YBR023C, strain chs3, active compounds read low", "value": 0.997}, {"measurement": "normalized growth", "setting": "locus YBR171W, strain sec66, active compounds read low", "value": 0.988}, {"measurement": "normalized growth", "setting": "locus YBR229C, strain ROT2, active compounds read low", "value": 0.997}, {"measurement": "normalized growth", "setting": "locus YBR231C, strain swc5, active compounds read low", "value": 1}, {"measurement": "normalized growth", "setting": "locus YBR279W, strain paf1, active compounds read low", "value": 1.01}, {"measurement": "normalized growth", "setting": "locus YCL011C, strain gbp2, active compounds read low", "value": 0.999}, {"measurement": "normalized growth", "setting": "locus YCL016C, strain dcc1, active compounds read low", "value": 0.999}, {"measurement": "normalized growth", "setting": "locus YCL029C, strain bik1, active compounds read low", "value": 0.972}, {"measurement": "normalized growth", "setting": "locus YCL061C, strain MRC1, active compounds read low", "value": 0.993}, {"measurement": "normalized growth", "setting": "locus YCL069W, strain vba3, active compounds read low", "value": 0.997}, {"measurement": "normalized growth", "setting": "locus YCR088W, strain abp1, active compounds read low", "value": 0.991}, {"measurement": "normalized growth", "setting": "locus YDL005C, strain med2, active compounds read low", "value": 0.999}, {"measurement": "normalized growth", "setting": "locus YDL035C, strain GPR1, active compounds read low", "value": 0.949}, {"measurement": "normalized growth", "setting": "locus YDL040C, strain nat1, active compounds read low", "value": 0.998}, {"measurement": "normalized growth", "setting": "locus YDL074C, strain BRE1, active compounds read low", "value": 0.969}, {"measurement": "normalized growth", "setting": "locus YDL101C, strain DUN1, active compounds read low", "value": 0.993}, {"measurement": "normalized growth", "setting": "locus YDL134C, strain PPH21, active compounds read low", "value": 0.992}, {"measurement": "normalized growth", "setting": "locus YDL185W, strain tfp1, active compounds read low", "value": 1}, {"measurement": "normalized growth", "setting": "locus YDL192W, strain arf1, active compounds read low", "value": 0.997}, {"measurement": "normalized growth", "setting": "locus YDR001C, strain nth1, active compounds read low", "value": 0.996}, {"measurement": "normalized growth", "setting": "locus YDR069C, strain doa4, active compounds read low", "value": 0.99}, {"measurement": "normalized growth", "setting": "locus YDR101C, strain arx1, active compounds read low", "value": 1}, {"measurement": "normalized growth", "setting": "locus YDR137W, strain rgp1, active compounds read low", "value": 0.956}, {"measurement": "normalized growth", "setting": "locus YDR150W, strain NUM1, active compounds read low", "value": 1}, {"measurement": "normalized growth", "setting": "locus YDR159W, strain sac3, active compounds read low", "value": 0.901}, {"measurement": "normalized growth", "setting": "locus YDR162C, strain NBP2, active compounds read low", "value": 1}, {"measurement": "normalized growth", "setting": "locus YDR195W, strain ref2", "value": 0.955}, {"measurement": "normalized growth", "setting": "locus YDR297W, strain sur2, active compounds read low", "value": 1}, {"measurement": "normalized growth", "setting": "locus YDR318W, strain mcm21, active compounds read low", "value": 0.981}, {"measurement": "normalized growth", "setting": "locus YDR334W, strain swr1, active compounds read low", "value": 0.993}, {"measurement": "normalized growth", "setting": "locus YDR335W, strain msn5, active compounds read low", "value": 1}, {"measurement": "normalized growth", "setting": "locus YDR388W, active compounds read low", "value": 0.985}, {"measurement": "normalized growth", "setting": "locus YDR392W, strain spt3, active compounds read low", "value": 1}, {"measurement": "normalized growth", "setting": "locus YDR502C, strain sam2, active compounds read low", "value": 0.994}, {"measurement": "normalized growth", "setting": "locus YEL003W, strain gim4, active compounds read low", "value": 1}, {"measurement": "normalized growth", "setting": "locus YEL037C, strain rad23, active compounds read low", "value": 1}, {"measurement": "normalized growth", "setting": "locus YEL061C, strain CIN8 (second series), active compounds read low", "value": 1}, {"measurement": "normalized growth", "setting": "locus YEL061C, strain CIN8, active compounds read low", "value": 1}, {"measurement": "normalized growth", "setting": "locus YER015W, strain faa2, active compounds read low", "value": 1}, {"measurement": "normalized growth", "setting": "locus YER016W, strain bim1, active compounds read low", "value": 0.994}, {"measurement": "normalized growth", "setting": "locus YER110C, active compounds read low", "value": 0.99}, {"measurement": "normalized growth", "setting": "locus YER111C, strain swi4, active compounds read low", "value": 1}, {"measurement": "normalized growth", "setting": "locus YER155C, strain BEM2 (second series), active compounds read low", "value": 0.998}, {"measurement": "normalized growth", "setting": "locus YER155C, strain BEM2, active compounds read low", "value": 0.978}, {"measurement": "normalized growth", "setting": "locus YER167W, strain BCK2, active compounds read low", "value": 0.977}, {"measurement": "normalized growth", "setting": "locus YFR010W, strain ubp6, active compounds read low", "value": 0.988}, {"measurement": "normalized growth", "setting": "locus YGL078C, strain dbp3, active compounds read low", "value": 1}, {"measurement": "normalized growth", "setting": "locus YGL086W, strain mad1, active compounds read low", "value": 0.967}, {"measurement": "normalized growth", "setting": "locus YGL167C, strain pmr1, active compounds read low", "value": 0.983}, {"measurement": "normalized growth", "setting": "locus YGL173C, strain kem1, active compounds read low", "value": 0.992}, {"measurement": "normalized growth", "setting": "locus YGL227W, strain vid30, active compounds read low", "value": 0.996}, {"measurement": "normalized growth", "setting": "locus YGL240W, strain doc1, active compounds read low", "value": 0.981}, {"measurement": "normalized growth", "setting": "locus YGL248W, strain PDE1, active compounds read low", "value": 0.997}, {"measurement": "normalized growth", "setting": "locus YGL253W, strain hxk2, active compounds read low", "value": 0.983}, {"measurement": "normalized growth", "setting": "locus YGR078C, strain PAC10, active compounds read low", "value": 1.01}, {"measurement": "normalized growth", "setting": "locus YGR135W, strain pre9, active compounds read low", "value": 0.982}, {"measurement": "normalized growth", "setting": "locus YGR229C, strain SMI1, active compounds read low", "value": 0.952}, {"measurement": "normalized growth", "setting": "locus YGR252W, strain gcn5, active compounds read low", "value": 0.961}, {"measurement": "normalized growth", "setting": "locus YHR013C, strain ard1, active compounds read low", "value": 1.08}, {"measurement": "normalized growth", "setting": "locus YHR027C, strain rpn1, active compounds read low", "value": 0.988}, {"measurement": "normalized growth", "setting": "locus YHR030C, strain SLT2, active compounds read low", "value": "1 and 0.976"}, {"measurement": "normalized growth", "setting": "locus YHR079C, strain IRE1 (second series), active compounds read low", "value": 0.983}, {"measurement": "normalized growth", "setting": "locus YHR079C, strain IRE1, active compounds read low", "value": 0.979}, {"measurement": "normalized growth", "setting": "locus YHR094C, strain hxt1, active compounds read low", "value": 1}, {"measurement": "normalized growth", "setting": "locus YHR129C, strain ARP1, active compounds read low", "value": 1}, {"measurement": "normalized growth", "setting": "locus YHR142W, strain chs7, active compounds read low", "value": 1.01}, {"measurement": "normalized growth", "setting": "locus YHR200W, strain rpn10, active compounds read low", "value": 0.99}, {"measurement": "normalized growth", "setting": "locus YIL066C, strain RNR3, active compounds read low", "value": 0.941}, {"measurement": "normalized growth", "setting": "locus YIL073C, strain SPO22, active compounds read low", "value": 0.874}, {"measurement": "normalized growth", "setting": "locus YIL125W, strain kgd1, active compounds read low", "value": 1}, {"measurement": "normalized growth", "setting": "locus YIR030C, strain dcg1, active compounds read low", "value": 0.991}, {"measurement": "normalized growth", "setting": "locus YJL092W, strain hpr5, active compounds read low", "value": 0.992}, {"measurement": "normalized growth", "setting": "locus YJL095W, strain BCK1 (second series), active compounds read low", "value": 0.994}, {"measurement": "normalized growth", "setting": "locus YJL095W, strain BCK1, active compounds read low", "value": "1.01 and 1.03"}, {"measurement": "normalized growth", "setting": "locus YJL115W, strain asf1, active compounds read low", "value": 0.989}, {"measurement": "normalized growth", "setting": "locus YJL129C, strain trk1, active compounds read low", "value": "0.85 (active)"}, {"measurement": "normalized growth", "setting": "locus YJL134W, strain LCB3, active compounds read low", "value": 0.999}, {"measurement": "normalized growth", "setting": "locus YJL154C, strain vps35, active compounds read low", "value": 0.992}, {"measurement": "normalized growth", "setting": "locus YJL164C, strain tpk1, active compounds read low", "value": 0.981}, {"measurement": "normalized growth", "setting": "locus YJL166W, strain qcr8, active compounds read low", "value": 0.99}, {"measurement": "normalized growth", "setting": "locus YJL168C, strain set2, active compounds read low", "value": 0.991}, {"measurement": "normalized growth", "setting": "locus YJL187C, strain SWE1 (second series), active compounds read low", "value": 1}, {"measurement": "normalized growth", "setting": "locus YJL187C, strain SWE1, active compounds read low", "value": 1.01}, {"measurement": "normalized growth", "setting": "locus YJR043C, strain POL32, active compounds read low", "value": 0.981}, {"measurement": "normalized growth", "setting": "locus YJR066W, strain TOR1, active compounds read low", "value": 0.975}]}]}
